hcDAF-12 act: activates DAF-12 receptor from parasite H. contortus; HEK293 hcDAF-12 lit1-tk-luc reporter, luminescence; 0% DMSO, 100% Δ7-dafachronic acid; activation, % at 6.8 µM; hit rate 1.4% among 370,000;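 active = activation above the mean of all tested compounds plus 3 SD, cut at about 5.5% in these data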;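 also: 100% = response to 3 µM Δ7-dafachronic acid high control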
DAX1 inh-1: inhibitors of DAX1 repression of SF-1 activated StAR promoter | inhibition, % at 6.8 µM | HEK293T StAR-luciferase reporter, SF-1/DAX-1 repression relief | hit rate 1.1% among 370,000;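 active = inhibition above the mean over all tested compounds plus 3 SD, cut at about 3.6% in these data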;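 also: 0% = DAX-1 cells with DMSO and 100% = cells lacking DAX-1 with DMSO; higher inhibition means more luminescence from relief of DAX-1 repression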
hgDAF12 agonist: activates the H. glycines DAF-12 receptor ligand-binding domain; HEK293 GAL4-hgDAF12 UAS-luciferase reporter, agonist luminescence; normalized to butyrate control; activation, % at 6.8 µM; hit rate 1.8% among 370,000; AID 687014;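 active = activation above a cutoff set at the mean of all screened compounds plus 3 SD, cut at about 10% in these data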;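 also: 0% = DMSO wells and 100% = sodium butyrate wells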
AHR act: activates the human aryl hydrocarbon receptor | activation, % at 5 µM | AHR-responsive luciferase reporter cells, luminescence | P35869 | hit rate 2.5% among 320,000; in the data active = activation above about 47%;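 also: 0% = vehicle wells and 100% = reference agonist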
ssDAF-12 act: activators of S. stercoralis DAF-12 nuclear receptor | hit rate 1% among 370,000 | HEK293 ssDAF-12/GRIP1 lit1-tk-luc reporter, luminescence; % of 3 µM dafachronic acid response | activation, % at 6.8 µM;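 active = activation above the mean over all tested compounds plus 3 SD, cut at about 0.9% in these data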;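 also: 0% = DMSO-only wells and 100% = 3 µM delta7-dafachronic acid wells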
DAX1 inh-2: inhibitors of human orphan nuclear receptor DAX1 (NR0B1) | P51843 | inhibition, % at 6.75 µM | hit rate 0.99% among 340,000 | HEK293 Gal4-DAX1 luciferase reporter, luminescence;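 active = inhibition above the mean over all tested compounds plus 3 SD, cut at about 4.2% in these data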;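 also: 0% = DAX1-transfected cells with DMSO and 100% = empty-vector control cells with DMSO; inhibition shows as a rise in luminescence from relieved DAX1 repression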
Target sequence (P51843 207-470 limits assumed): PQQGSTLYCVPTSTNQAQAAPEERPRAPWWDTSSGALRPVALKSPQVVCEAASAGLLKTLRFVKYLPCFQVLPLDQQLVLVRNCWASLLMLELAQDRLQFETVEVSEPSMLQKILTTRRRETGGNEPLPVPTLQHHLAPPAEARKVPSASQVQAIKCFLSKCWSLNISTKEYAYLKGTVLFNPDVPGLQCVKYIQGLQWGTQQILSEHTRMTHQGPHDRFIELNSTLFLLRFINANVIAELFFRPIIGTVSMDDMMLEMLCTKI
LXR ag: activates human LXR-beta, counter-screen for hcDAF-12 agonists; shares compounds with hcDAF-12 act; HEK293 Gal4-LXR tk-luc reporter, luminescence, 24 h; normalized: DMSO 0%, positive control 100%; activation, % at 6.8 µM; 3,400 tested, under 10 active;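 active = mean percent activation of the reporter above a cutoff set as the average over tested compounds plus their standard deviation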
Target sequence (P55055 whole entry, looked up, the tested form may be a part): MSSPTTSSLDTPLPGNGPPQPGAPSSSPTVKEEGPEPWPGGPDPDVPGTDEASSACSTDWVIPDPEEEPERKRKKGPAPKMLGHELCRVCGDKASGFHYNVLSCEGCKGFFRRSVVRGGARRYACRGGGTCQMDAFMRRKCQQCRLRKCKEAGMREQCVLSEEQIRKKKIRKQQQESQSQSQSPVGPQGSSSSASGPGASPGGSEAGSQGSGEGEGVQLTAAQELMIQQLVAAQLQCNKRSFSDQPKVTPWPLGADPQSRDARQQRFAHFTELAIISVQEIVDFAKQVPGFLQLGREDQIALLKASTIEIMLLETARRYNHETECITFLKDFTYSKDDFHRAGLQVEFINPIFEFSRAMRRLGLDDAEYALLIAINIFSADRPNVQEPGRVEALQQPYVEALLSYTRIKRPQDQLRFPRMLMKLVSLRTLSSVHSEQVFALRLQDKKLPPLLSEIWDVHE
hcDAF12 conf: hcDAF-12 agonism, confirmation assay; shares compounds with hcDAF-12 act; HEK293 hcDAF-12 lit1-tk-luc reporter, luminescence; % of Δ7-dafachronic acid response; activation, % at 6.8 µM; hit rate 61% among 3,400;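 active = mean activation across triplicate tests above the threshold derived from the earlier primary screen, cut at about 5.5% in these data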;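 also: 0% = DMSO only wells and 100% = 3 µM Δ7-dafachronic acid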
Starred values were filed as active, the others as inactive. Sampled rows, rich in hits. Any-hit rate of the full collection: about 5.7%.

How did Cc1ccnc(NC(=O)c2ccc(S(=O)(=O)N3CCCCC3)cc2)c1 do in these assays?
hcDAF-12 act: -1.1; DAX1 inh-1: 0.0; hgDAF12 agonist: 1.4; AHR act: -2.4; ssDAF-12 act: -1.5; DAX1 inh-2: 0.6

Results for CCN(CC)C(=O)Cn1cc(S(=O)(=O)CC(=O)NCCc2ccccc2)c2ccccc21 ?
hcDAF-12 act: 7.6*; DAX1 inh-1: -0.9; hgDAF12 agonist: -0.2; AHR act: 2.3; ssDAF-12 act: -0.8; DAX1 inh-2: -0.5; LXR ag: -0.3; hcDAF12 conf: 1.4

What do the screens show for `Cc1ccccc1C1CC(=O)NC2=C1C(=O)CCC2` (configuration not stated)?
hcDAF-12 act: -2.2; DAX1 inh-1: -0.6; hgDAF12 agonist: 2.6; AHR act: -1.7; ssDAF-12 act: -0.9; DAX1 inh-2: 0.1

What do the screens show for `CCc1ccc(N(CC(=O)N2CCCC2)S(C)(=O)=O)cc1`?
hcDAF-12 act: -1.3; DAX1 inh-1: 0.9; hgDAF12 agonist: 1.2; ssDAF-12 act: 0.6; DAX1 inh-2: -0.9

How did COc1cc(/C=C2/SC(=S)N(Cc3ccccc3)C2=O)ccc1OCC(=O)O do in these assays?
hcDAF-12 act: -0.9; DAX1 inh-1: 0.6; hgDAF12 agonist: 1.1; AHR act: 4.8; ssDAF-12 act: -1.4; DAX1 inh-2: 0.7

What do the screens show for `CN(Cc1ccccc1)C(=O)CCC(=O)N(C)Cc1ccccc1`?
hcDAF-12 act: 1.2; DAX1 inh-1: 0.4; hgDAF12 agonist: 8.4; AHR act: 5.7; ssDAF-12 act: -0.2; DAX1 inh-2: 1.3

What do the screens show for `CCOC(=O)c1cc(NC(=O)c2ccc(Cl)cc2)c(=O)n2c1oc1ccc(Cl)cc12`?
hcDAF-12 act: 9.3*; DAX1 inh-1: -0.2; hgDAF12 agonist: 3.6; AHR act: -0.2; ssDAF-12 act: -0.7; DAX1 inh-2: -0.5; LXR ag: -0.3; hcDAF12 conf: -1.7

How did CCCc1nc(-c2cc3ccccc3[nH]c2=O)no1 do in these assays?
hcDAF-12 act: -1.3; DAX1 inh-1: -0.4; hgDAF12 agonist: -0.9; AHR act: 11.4; ssDAF-12 act: -0.4; DAX1 inh-2: 1.5

How did Cc1ccc(-c2nn3c(C)nnc3s2)cc1NC(=O)c1cccnc1 do in these assays?
hcDAF-12 act: -0.2; DAX1 inh-1: -1.2; hgDAF12 agonist: 0.6; AHR act: 13.5; ssDAF-12 act: -1.1; DAX1 inh-2: -0.3

How did N#Cc1ccsc1NC(=O)COC(=O)c1cc2ccccc2cc1O do in these assays?
hcDAF-12 act: 9.3*; DAX1 inh-1: 2.4; hgDAF12 agonist: 5.3; AHR act: 20.8; ssDAF-12 act: 1.1*; DAX1 inh-2: 2.3; LXR ag: 0.4; hcDAF12 conf: 10.5*

What do the screens show for `CC(=O)c1ccc(OC(C)C(=O)Nc2cccc(S(=O)(=O)NCc3ccco3)c2)cc1` (configuration not stated)?
hcDAF-12 act: -0.4; DAX1 inh-1: -0.3; hgDAF12 agonist: -0.8; AHR act: 0.7; ssDAF-12 act: -0.9; DAX1 inh-2: 0.4

Results for O=C(OCc1ccccc1)/C(=C/c1cccc2ccccc12)NC(=O)c1ccccc1 ?
hcDAF-12 act: 1.0; DAX1 inh-1: -0.1; hgDAF12 agonist: -0.9; AHR act: 5.2; ssDAF-12 act: -0.7; DAX1 inh-2: -0.2

What do the screens show for `Cc1cccc(Nc2nc(N)nc(CN3CCN(c4ccc(F)cc4)CC3)n2)c1`?
hcDAF-12 act: -1.4; DAX1 inh-1: -0.8; hgDAF12 agonist: -0.9; AHR act: -0.1; ssDAF-12 act: -1.6; DAX1 inh-2: -1.3

Results for O=c1[nH]c2ccccc2nc1/C=C(\O)c1cccs1 ?
hcDAF-12 act: 7.8*; DAX1 inh-1: 1.8; hgDAF12 agonist: 10.5*; AHR act: 47.9*; ssDAF-12 act: 0.4; DAX1 inh-2: 2.4; LXR ag: 1.3; hcDAF12 conf: 12.8*

What do the screens show for `CCn1cc(C2=NOC(C(=O)Nc3cccc(C(C)=O)c3)C2)c(C)n1` (configuration not stated)?
hcDAF-12 act: -1.7; DAX1 inh-1: -2.0; hgDAF12 agonist: -3.3; AHR act: -3.5; ssDAF-12 act: -2.3; DAX1 inh-2: -2.4

What do the screens show for `COc1cc2nc(N3CCN(c4cc(C)ccc4C)CC3)nc(N)c2cc1OC`?
hcDAF-12 act: -1.9; DAX1 inh-1: 1.1; hgDAF12 agonist: -0.6; AHR act: 2.0; ssDAF-12 act: -1.4; DAX1 inh-2: -1.1

What do the screens show for `O=C1CCC2(CC1)NC(=O)N(c1ccccc1)N2`?
hcDAF-12 act: 6.5*; DAX1 inh-1: -0.3; hgDAF12 agonist: 8.1; AHR act: 0.7; ssDAF-12 act: 1.1*; DAX1 inh-2: 0.1; LXR ag: -0.2; hcDAF12 conf: 0.4

How did Cc1cccn2c(=O)c(/C=C(\C#N)S(=O)(=O)c3ccccc3)c(N3CCN(c4ccccc4)CC3)nc12 do in these assays?
hcDAF-12 act: 6.7*; DAX1 inh-1: 0.7; hgDAF12 agonist: 0.3; AHR act: 7.4; ssDAF-12 act: -0.7; DAX1 inh-2: -0.2; LXR ag: -0.4; hcDAF12 conf: 1.3

What do the screens show for `Cc1noc(C(=O)Nc2cccnc2Cl)c1Cl`?
hcDAF-12 act: 0.4; DAX1 inh-1: -0.2; hgDAF12 agonist: -1.2; ssDAF-12 act: -0.2; DAX1 inh-2: 0.6

Results for CC(=O)Oc1ccc(Cl)cc1/C=C/c1ccc2ccccc2n1 ?
hcDAF-12 act: 8.4*; DAX1 inh-1: 1.9; hgDAF12 agonist: 10.5*; AHR act: 70.5*; ssDAF-12 act: 0.7; DAX1 inh-2: 1.5; LXR ag: 0.8; hcDAF12 conf: 6.2*

What do the screens show for `CCC(C)NC(=O)CCc1c(C)nc2nc(-c3cc(OC)cc(OC)c3)nn2c1C` (configuration not stated)?
hcDAF-12 act: -1.9; DAX1 inh-1: -1.1; hgDAF12 agonist: -0.8; AHR act: 0.2; ssDAF-12 act: -1.8; DAX1 inh-2: -0.5

How did O=C(CN(C(=O)CNS(=O)(=O)c1ccccc1)c1ccc2c(c1)OCCO2)NC1CCCCC1 do in these assays?
hcDAF-12 act: -1.0; DAX1 inh-1: -0.1; hgDAF12 agonist: -0.3; AHR act: 1.8; ssDAF-12 act: -1.2; DAX1 inh-2: -0.7

How did Nc1ccc(Cl)c(-c2nc3ncccc3o2)c1 do in these assays?
hcDAF-12 act: -1.7; DAX1 inh-1: -0.4; hgDAF12 agonist: 3.3; AHR act: 0.2; ssDAF-12 act: -0.9; DAX1 inh-2: 0.2

Results for O=C(Nc1ccc(Cl)cc1Cl)c1ccc(Br)o1 ?
hcDAF-12 act: 8.2*; DAX1 inh-1: 1.0; hgDAF12 agonist: 8.3; AHR act: 32.5; ssDAF-12 act: 0.1; DAX1 inh-2: 2.0; LXR ag: 0.7; hcDAF12 conf: 6.4*
